Composite z-score data for 7 compounds are collected here from PubChem BioAssay.

The assay in a line: probe aNOTCH3 binding on compound microarray – biochemical, small-molecule microarray, 635/667 nm fluorescence, primary screen (AID 1120).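 Note: probe is a biotin-tagged antibody raised against NOTCH3 rather than NOTCH3 protein; score merges spot fluorescence near 667 nm with spot signal to noise.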 The following applies: higher = more signal.
Compound `O=C(N1CCOCC1)[C@@]1(Cc2ccccc2)COC(c2ccc(OCCCO)cc2)=N1` yielded a composite z-score of 0.14.
The figure for `C=CCC(OC(C)=O)[C@@H]1[C@@H](N(Cc2ccc(-c3cccc(C(F)(F)F)c3)o2)C(=O)c2ccc(-c3ccccc3)cc2)c2cc(OCCCO)ccc2N1C(=O)c1ccc2ccccc2c1` (some centres not stated) is 0.0445; for `[N-]=[N+]=NCc1ccccc1[C@@H]1OC(c2ccc(OCCCO)cc2)=N[C@]1(Cc1ccccc1N=[N+]=[N-])C(=O)NCC(O)CO` (some centres not stated) it is 0.409; for `CCCNC(=O)[C@@]1(c2ccc([N+](=O)[O-])cc2)CC(=O)N(C(C)C)[C@@H]1c1ccc(CO)cc1` it is -0.344.
Under `CC(C)N1C(=O)C[C@@](C(=O)NCCN2CCOCC2)(c2ccc([N+](=O)[O-])cc2)[C@H]1c1ccc(CO)cc1` stands -0.256.
`CCCC[C@H]1OB(O)C[C@H]2C1=C(COc1ccccc1)C[C@H]1C(=O)C=CC(=O)[C@H]12` showed a composite z-score of -0.0333.
Under `CC(C)[Si](C#CCCc1ccccc1)(O[C@H](c1ccccc1)c1cn(Cc2ccccc2)nn1)C(C)C` stands 0.073.
